Screening data from PubChem BioAssay.
NSD2 HMT inh: inhibitors of human histone methyltransferase NSD2 | O96028 | NSD2 peptide methylation, AlphaScreen, 120 min | inhibition, % at 12.5 µM | 310,000 compounds, 0.54% hits | AID 743445; in the data active = inhibition above about 50%
Target sequence (O96028 whole entry, looked up): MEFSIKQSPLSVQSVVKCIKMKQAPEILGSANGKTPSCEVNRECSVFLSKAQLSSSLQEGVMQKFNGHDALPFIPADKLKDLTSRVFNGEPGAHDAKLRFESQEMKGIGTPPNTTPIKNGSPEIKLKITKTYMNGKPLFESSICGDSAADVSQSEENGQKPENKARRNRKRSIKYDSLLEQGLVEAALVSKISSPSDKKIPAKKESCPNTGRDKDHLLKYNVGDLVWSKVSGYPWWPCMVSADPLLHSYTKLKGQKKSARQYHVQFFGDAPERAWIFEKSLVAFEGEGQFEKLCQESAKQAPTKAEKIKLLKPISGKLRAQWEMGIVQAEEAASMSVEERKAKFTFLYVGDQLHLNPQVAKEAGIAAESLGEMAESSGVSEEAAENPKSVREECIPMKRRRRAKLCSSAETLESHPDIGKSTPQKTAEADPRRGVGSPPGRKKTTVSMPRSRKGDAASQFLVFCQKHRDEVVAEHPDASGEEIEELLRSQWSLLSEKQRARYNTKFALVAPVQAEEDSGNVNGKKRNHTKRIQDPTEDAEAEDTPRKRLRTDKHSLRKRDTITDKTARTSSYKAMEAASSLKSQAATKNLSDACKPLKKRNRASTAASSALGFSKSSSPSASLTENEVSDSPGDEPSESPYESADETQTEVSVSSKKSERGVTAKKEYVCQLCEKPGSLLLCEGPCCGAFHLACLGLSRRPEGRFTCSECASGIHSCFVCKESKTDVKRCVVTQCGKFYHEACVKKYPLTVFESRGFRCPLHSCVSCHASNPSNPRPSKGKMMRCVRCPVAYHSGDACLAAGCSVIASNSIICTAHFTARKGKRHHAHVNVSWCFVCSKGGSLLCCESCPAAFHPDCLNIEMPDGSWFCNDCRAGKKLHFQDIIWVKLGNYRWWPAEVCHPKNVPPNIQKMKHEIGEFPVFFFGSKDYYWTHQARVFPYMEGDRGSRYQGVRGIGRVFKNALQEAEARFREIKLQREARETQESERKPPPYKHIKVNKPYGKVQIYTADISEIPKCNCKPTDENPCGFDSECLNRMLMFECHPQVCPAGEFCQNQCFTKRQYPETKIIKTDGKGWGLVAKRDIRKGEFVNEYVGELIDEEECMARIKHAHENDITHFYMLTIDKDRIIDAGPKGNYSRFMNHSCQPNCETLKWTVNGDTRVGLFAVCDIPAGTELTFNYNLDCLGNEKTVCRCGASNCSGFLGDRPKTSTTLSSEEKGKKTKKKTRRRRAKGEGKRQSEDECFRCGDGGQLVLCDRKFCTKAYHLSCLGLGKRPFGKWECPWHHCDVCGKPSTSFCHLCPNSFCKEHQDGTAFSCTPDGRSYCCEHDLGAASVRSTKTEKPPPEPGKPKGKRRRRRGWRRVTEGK
GC-B act: GC-B (human) receptor activation | activation, % at 10 µM | P20594 | HEK293-GC-B cells, CNP EC30, cGMP TR-FRET; 0% at EC30 CNP, 100% saturating CNP | 370,000 compounds, 0.11% hits;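 active = activation at 10 µM reaching about 35% in either raw or pattern-adjusted values, limit read from the data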
Rce1 inhib: yeast Ras-converting enzyme inhibition. Q03530. yeast membranes, quenched prenylated peptide cleavage fluorescence. calls only. 290,000 compounds, 0.27% hits. AID 2563;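 active = fall in fluorescence gain of 50% or more versus controls, with final raw signal at or below 3038400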;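 note: plate controls were neutral control wells for no effect and wells lacking membranes for full effect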
V-ATPase pH: alters yeast V-ATPase proton transport; S. cerevisiae, pHLuorin cytosolic pH fluorescence; response, % at 10 µM; 350,000 compounds, 0.37% hits; AID 504577; in the data active = response mostly above about 7.3%, no sharp cut-off; inactive = mostly below about 5.4%; note: actives read high
Efflux pump mplx: inhibitors of Candida antifungal efflux pumps expressed in yeast; 330,000 compounds, 0.44% hits; AID 485275; S. cerevisiae Candida pump triplex, Nile Red efflux; inhibition, % at 10 µM;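 active = plate passing quality check with inhibition over a set limit, or well fluorescence over plate mean plus 4 SD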;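 note: Nile Red retained in pooled yeast measured as flow cytometry median fluorescence; 0% = buffer negative control and 100% = Enniatin B positive control; higher means more Nile Red kept so more efflux inhibition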
GC-A act: GC-A (human) enzyme activation; activation, % at 10 µM; P16066; HEK293 GC-A cells, cGMP TR-FRET, EC30 ANP; 0% at EC30 ANP, 100% saturating ANP; AID 1671463; 370,000 compounds, 0.14% hits; in the data active = activation above about 40%
Yeast cmpd fluor: flagged as fluorescent in efflux inhibitor counter-screen; shares compounds with Efflux pump mplx; S. cerevisiae AD/pABC3, compound fluorescence, flow cytometry; fluorescence ratio to DMSO, % at 10 µM; 1,700 compounds, 4% hits;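 active = fluorescence ratio to DMSO above its plate's cutoff, the plate mean ratio plus 5 SD, cut at about 210% in these data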;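 note: unstained yeast with no Nile Red so the signal is compound autofluorescence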
CaMdr1 efflux inh: inhibitors of Candida albicans Mdr1 efflux pump; shares compounds with Efflux pump mplx; S. cerevisiae AD/CaMDR1, Nile Red efflux, flow cytometry; inhibition, % at 10 µM; 1,700 compounds, 1% hits; AID 588518; in the data active = inhibition above about 26%;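 note: 0% = DMSO vehicle and 100% = reference inhibitor; higher means more Nile Red retained so more efflux inhibition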
Cdr2 pump inh: blocks the Candida albicans Cdr2 efflux pump in yeast. shares compounds with Efflux pump mplx. S. cerevisiae AD/CaCDR2, Nile Red retention, flow cytometry. Nile Red retention ratio vs DMSO, % at 10 µM. 1,700 compounds, 4% hits; in the data active = Nile Red retention ratio vs DMSO above about 190%;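 note: higher ratio means more blocking of Cdr2 efflux of the dye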
CaCdr1 efflux inh: Candida Cdr1 efflux pump inhibition | shares compounds with Efflux pump mplx | S. cerevisiae AD/CaCDR1, Nile Red efflux, flow cytometry | inhibition, % at 10 µM | 1,700 compounds, 1% hits;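 active = inhibition above the screen-wide mean plus twice its standard deviation, cut at about 32% in these data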
Active calls of the source: *. An excerpt weighted towards active compounds, which were near 1.6% of everything screened.

Results for Cc1[nH]n(-c2ccccc2)c(=O)c1/C=N/NC(=O)c1cccc([N+](=O)[O-])c1 ?
NSD2 HMT inh: -2; GC-B act: -3; V-ATPase pH: -3; Efflux pump mplx: 0; GC-A act: 0

Results for N=c1c(C(=O)NCCc2ccccc2)cc2c(=O)n3ccccc3nc2n1Cc1ccco1 ?
NSD2 HMT inh: -4; GC-B act: 6; Rce1 inhib: inactive; V-ATPase pH: -5; Efflux pump mplx: 0; GC-A act: 21

Results for Cc1c2ccncc2cc2c1[nH]c1ccccc12 ?
NSD2 HMT inh: -3; GC-B act: -9; V-ATPase pH: -2; GC-A act: -11; Yeast cmpd fluor: 94; CaMdr1 efflux inh: 0; Cdr2 pump inh: 116; CaCdr1 efflux inh: 0

How did COc1ccc(C2CCC3(CCC(=O)N3CCO)CC2)cc1 (stereo not given) do in these assays?
GC-B act: -5; GC-A act: 2

How did COc1ccccc1/C=C/C=N/Nc1cccc(C(=O)O)c1 do in these assays?
GC-B act: -2; Rce1 inhib: inactive; V-ATPase pH: 0; Efflux pump mplx: 0; GC-A act: 54*

Results for CCOC(=O)c1c(N)n(CCOC(=O)c2cccs2)c2nc3ccccc3nc12 ?
GC-B act: 8; Rce1 inhib: inactive; V-ATPase pH: 1; Efflux pump mplx: 0; GC-A act: 4

Results for CC(C)C(=O)N1CC[C@H]2[C@H](CCCN2Cc2ccccc2)C1 ?
GC-B act: 0; GC-A act: 4

How did Cc1cc(O)c(C(C)C)cc1C1(c2cc(C(C)C)c(O)cc2C)OC(=O)c2ccccc21 do in these assays?
NSD2 HMT inh: 2; GC-B act: 1; Rce1 inhib: inactive; V-ATPase pH: -1; Efflux pump mplx: 1.2*; GC-A act: -22; Yeast cmpd fluor: 117; CaMdr1 efflux inh: 0; Cdr2 pump inh: 109; CaCdr1 efflux inh: 0

Results for COc1cccc(C=NNC(=O)CSc2nc3ccccc3[nH]2)c1O ?
NSD2 HMT inh: 6; GC-B act: -11; GC-A act: -2

How did O=S(=O)(Cc1ccccc1)N1CCN(Cc2ccc3c(c2)OCO3)CC1 do in these assays?
NSD2 HMT inh: -1; GC-B act: 1; Rce1 inhib: inactive; V-ATPase pH: 1; Efflux pump mplx: 1.1*; GC-A act: 3; Yeast cmpd fluor: 103; CaMdr1 efflux inh: 0; Cdr2 pump inh: 93; CaCdr1 efflux inh: 0

Results for N#CC1=C(N)Oc2cc3ccccc3cc2C1c1cccnc1 (stereo not given) ?
NSD2 HMT inh: -3; GC-B act: -3; Rce1 inhib: inactive; V-ATPase pH: -2; Efflux pump mplx: 0; GC-A act: -8

What do the screens show for `Cc1ccn2c(=O)c(NC(=O)COc3ccccc3)c(C)nc2c1`?
NSD2 HMT inh: 0; GC-B act: 5; Rce1 inhib: inactive; V-ATPase pH: 0; Efflux pump mplx: 0; GC-A act: 3

How did C[C@H](O)[C@@H]1CN2CCc3ccc(N4CCOCC4)cc3[C@@H]2C[C@@H]1N(C)C(=S)NCCc1ccccc1 do in these assays?
GC-B act: -3; GC-A act: -4

How did CC(=O)OCCC(NS(=O)(=O)OCC(Cl)(Cl)Cl)c1ccccc1 (stereo not given) do in these assays?
GC-B act: 1; Rce1 inhib: inactive; V-ATPase pH: -6; Efflux pump mplx: 0.7*; GC-A act: -2; Yeast cmpd fluor: 111; CaMdr1 efflux inh: 0; Cdr2 pump inh: 106; CaCdr1 efflux inh: 0

Results for COc1ccc(-c2sc3cc4c(cc3c2-c2ccc(OCCN3CCCCC3)cc2)OCO4)cc1 ?
V-ATPase pH: 2; Efflux pump mplx: 1; Yeast cmpd fluor: 101; CaMdr1 efflux inh: 0; Cdr2 pump inh: 98; CaCdr1 efflux inh: 0

What do the screens show for `Cc1ccc(C)c(S(=O)(=O)Nc2ccc3[nH]c(=O)[nH]c3c2)c1`?
NSD2 HMT inh: 2; GC-B act: 1; Rce1 inhib: inactive; V-ATPase pH: 3; Efflux pump mplx: 0; GC-A act: 4

How did O=C(c1ccc2c(c1)OCO2)N1CCC2(CC1)Oc1ccc(Cl)cc1C(=O)C21CC(c2ccccc2)=NO1 (stereo not given) do in these assays?
GC-B act: -3; Rce1 inhib: inactive; V-ATPase pH: 4; Efflux pump mplx: 0; GC-A act: 1; Yeast cmpd fluor: 94; CaMdr1 efflux inh: 0; Cdr2 pump inh: 87; CaCdr1 efflux inh: 0

Results for CN1C/C(=C\c2ccc(N3CCOCC3)cc2)C(=O)/C(=C/c2ccc(N3CCOCC3)cc2)C1 ?
NSD2 HMT inh: 10; GC-B act: 1; Rce1 inhib: inactive; V-ATPase pH: 0; Efflux pump mplx: 0.8*; GC-A act: 6; Yeast cmpd fluor: 99; CaMdr1 efflux inh: 0; Cdr2 pump inh: 114; CaCdr1 efflux inh: 0

Results for C=CCN(CC#CC1=CCCCC1)CC1CC1 ?
GC-B act: 7; GC-A act: 0

What do the screens show for `CCCC1CCC2(CC1)CCC2OC(=S)Nc1ccc(I)cc1` (stereo not given)?
NSD2 HMT inh: -2; GC-B act: 0; GC-A act: -1

How did O=C(NCc1ccc(/C=N\NC(=O)C(=O)Nc2ccccc2Br)o1)C(=O)Nc1ccccc1 do in these assays?
NSD2 HMT inh: 1; GC-B act: -8; Rce1 inhib: inactive; V-ATPase pH: 1; Efflux pump mplx: 0.7*; GC-A act: -26; Yeast cmpd fluor: 102; CaMdr1 efflux inh: 0; Cdr2 pump inh: 109; CaCdr1 efflux inh: 0

Results for Cc1ccc(OCCn2c(=O)cnc3ccccc32)cc1 ?
NSD2 HMT inh: -1; GC-B act: -5; Rce1 inhib: inactive; V-ATPase pH: -5; Efflux pump mplx: 0; GC-A act: -2

Results for CCc1cc2c(N=Nc3c(O)[nH]c4ccccc34)ncnc2s1 ?
NSD2 HMT inh: -3; GC-B act: -7; Rce1 inhib: inactive; V-ATPase pH: 3; Efflux pump mplx: 0; GC-A act: -1
